Each structure is given as a SMILES string. This is part of a sample that, as a whole, favours compounds with a hit. Of some 83,000 tested, about 20% had one in any assay.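 Note: values are percent growth. 100 is the growth of untreated cells, values between 100 and 0 indicate rising inhibition; between -100 and 0 indicates cell death.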 Active and inactive are the calls of the source.

In this assay the test system is IGROV1 ovarian. Kind of assay: NCI-60 one-dose screen, 48 h (100 = growth as untreated, 0 = no growth, -100 = all killed). The note with it: 10 µM unless noted. On the procedure:
Growth inhibition of the IGROV1 human tumor cell line is measured as a screen for anti-cancer activity. Cells are grown in 96 well plates and exposed to the test compound for 48 hours. Compounds are tested at a single concentration, which is 10^-5 M for most compounds. The reported endpoint is percent growth (GI% or GIPRCNT), where numbers from 0 - 100% represent growth inhibition, and numbers from -100% - 0 represent cell death. For example, a value of 40 represents 60% growth inhibition. A value of 0 means no net growth occurred over the course of the experiment. A value of -40 indicates 40% of cells at the beginning of the experiment died by the end of the experiment. A value of -100 means all cells are dead at the end of the experiment.
NCI-60 Human Tumor Cell Lines Screen was performed using the standard one-dose NCI protocol, which is described in more detail at https://dtp.cancer.gov/discovery_development/nci-60/default.htm.
Compounds with GIPRCNT values below 10 were considered active. Activity score was based on GIPRCNT using the following formula: […]
Score is 0 for GIPRCNT values of 100 or above, 50 for GIPRCNT values of 0, and 100 for GIPRCNT values of -100.
Take `N#Cc1ccc(C(=O)CSc2nc3c(c(Nc4ccc(S(N)(=O)=O)cc4)n2)CCC3)cc1`: the growth was 15.8% (inactive).

Regarding `FC(F)(F)c1cc2c(Cl)ncnc2n1CCN1CCOCC1`, the growth is -58.3% (active).

As for `C[C@@H]1[C@H]2C[C@@H](C[C@H]1NCc1nc3ccccc3n1C1CCCCCC1)C2(C)C`, the growth was 75.8% (inactive). Next, `Fc1ccccc1CNc1nc(SCCN2CCOCC2)nc2c1cnn2CC(Cl)c1ccc(Br)cc1` (stereo not given): 73.7% (inactive). Next, `Cc1cc(=O)oc2cc(OCC(O)CNN3C(=O)c4cccc5c(N6CCN(C)CC6)ccc(c45)C3=O)ccc12` (stereo not given): 109% (inactive). With `CCCCCCCCc1cccc(CC(=O)Nc2ccc(C)cc2C(=O)O)c1`, the growth is 42.5% [25 µM] (inactive).

`CCC(=O)c1cc(C(=O)OC)c2ccc3c4ccccc4ccc3n12`: the growth is 70.2% (inactive). In the case of `O=C(Nc1nc2ccc([N+](=O)[O-])cc2s1)Nc1ccccc1F` it was 21.7% (inactive); in that of `CS(=O)(=O)Nc1cncc(-c2ccc3ncnc(NCc4ccccc4)c3c2)c1`, 4.57% (active). In the case of `COc1ccc(NC(=O)CSc2nnc(-c3ccc(-c4nc5ccc(Cl)cc5[nH]4)cc3)o2)cc1`, the growth was 59.6% (inactive). Regarding `COc1cc(C2C(C(=O)OCc3ccccc3)=C(C)Nc3nc4ccccc4n32)cc(OC)c1OC` (stereo not given), the growth is 44.1% (inactive). In the case of `S=C(Nc1ccc(OCc2nc3ccc(Cl)cc3[nH]2)cc1)NC1CCCCC1` it was 7.22% (active); in that of `COc1cc(/C=C/C(=O)c2ccc(S(=O)(=O)NCCNc3nc(N(C)C)nc(N4CCOCC4)n3)cc2)cc(OC)c1OC`, -55% (active); in that of `O=C(NC(=S)N1CCN(c2ncnc3c2cnn3-c2ccccc2)CC1)c1ccc(F)cc1`, 79.4% (inactive). On to `O=C(COc1ccc(/C=C2/C(=O)Nc3ccc(Cl)cc32)cc1)Nc1ccc(Br)cc1`, for which the growth is -22.2% (active). In the case of `CCOc1ccc2[nH]c(=O)c(C(c3nnnn3CC3CCCO3)N3CCN(Cc4ccccc4)CC3)cc2c1` (stereo not given) it was 84.6% (inactive); in that of `O=C1NC(=NC23CC4CC(CC(C4)C2)C3)N/C1=C\c1ccc2ncccc2c1`, 8.97% (active); in that of `COc1ccc2[nH]c(O)c(N=NC(=O)c3ccc4nc(-c5ccc(Cl)cc5)[nH]c4c3)c2c1`, 78.1% (inactive). As for `COc1ccc2ccccc2c1/C=C1\SC(=Nc2ccc(O)cc2)NC1=O`, the growth is 11.3% (inactive).

`O=C(OCCOCCO)N(c1cccc(Br)c1)c1nc(SCCN2CCOCC2)nc2c1cnn2CC(Cl)c1ccc(Br)cc1` (stereo not given): the growth is 31.8% (inactive). In the case of `COc1cccc2nc(Nc3cccc(NC(=O)c4ccc(CN5CCN(C)CC5)c(C(F)(F)F)c4)c3)ccc12` it was -87.1% (active); in that of `Cc1nc(Nc2ccccn2)sc1C1=NNC(c2ccccc2F)C1` (stereo not given), 64.2% (inactive); in that of `C=CC(=O)Nc1ccc(C(=O)/C=C/c2ccc(N(C)C)cc2)c(O)c1`, 15.8% (inactive). Next, `COc1ccc2[nH]c(=O)c(CSc3ccccc3Nc3nccc(-c4ccc5c(c4)OCO5)n3)cc2c1`: 87.4% (inactive); `CN(C)CCOc1ccc(C(=O)C2[C@H](c3ccc(Cl)cc3)[C@@H](c3ccccc3)NC23C(=O)Nc2ccc(Cl)cc23)cc1` (stereo not given in full): -87% (active).

As to `Cc1ccc(O)cc1Nc1nc(SCCN2CCOCC2)nc2c1cnn2CC(Cl)c1ccc(Br)cc1` (stereo not given), the growth is -1.66% (active). Next, `CCCN(CCC)S(=O)(=O)c1ccc(C(=O)O)cc1.CCCN(CCC)S(=O)(=O)c1ccc(C(=O)O)cc1.[Cl][Pt+2][Cl].[NH2-].[NH2-]`: 7.54% (active); `COc1cc(NC(=O)C(C)C)ccc1C(=O)NC(=S)Nc1ccc(S(N)(=O)=O)cc1`: 97.2% (inactive).

On to `C/C(=N\Nc1ccc(C(=O)O)cc1)c1cnn(-c2cc(=O)[nH]c3ccc(C)cc23)c1C`, for which the growth is 112% (inactive). Next, `Cc1ccc(C(=O)Nc2cccc(C(=O)NC(=S)Nc3ccc(S(N)(=O)=O)cc3)c2)cc1`: 96.2% (inactive).

In the case of `Cn1cc(-c2cc(N)n3nc(-c4c[nH]c5ccc(Cl)cc45)cc3n2)c2cccnc21`, the growth is -77.7% (active). Next, `Cn1cc(Nc2ncnc(-c3ccc(N4CCCC4)c(C#N)c3)n2)cn1`: 51.7% (inactive); `COC(=O)c1ccc(-c2c(-c3ccccc3)c(F)c3oc(C(=O)OC)c(N)c3c2-c2ccccc2)cc1`: 102% (inactive). Consider `CS(=O)(=O)Nc1cccc(-n2cnc3cc(-c4ccc(O)cc4)ccc32)c1`, for which the growth was 57.7% (inactive).

As for `O=C(N/N=C/c1ccoc1)c1[nH]c2ccc(Br)cc2c1-c1ccccc1`, the growth was -87.4% (active).

On to `Cc1ccc(C2CC(c3ccc(NC(=S)Nc4ccccc4)cc3)=NN2c2ccc(S(N)(=O)=O)cc2)cc1` (stereo not given), for which the growth is 19.2% (inactive). Next, `CCCCCCCCCCCCCCCCCC(=O)Nc1ccc(OC)cc1`: 103% (inactive). In the case of `COc1cc(CNC(=O)C[C@H](C)CCC=C(C)C)ccc1OCc1cn(-c2ccccc2Cl)nn1` it was 87.1% (inactive); in that of `COc1cc2cc(C(=O)N3C[C@@H](CCl)c4c3cc(OC(=O)N(CCC(=O)N3CCN(C)CC3)[C@H]3CCSSC3)c3ccccc43)[nH]c2c(OC)c1OC`, -16.7% (active); in that of `COc1ccc2[nH]cc(-c3cc(N)n4nc(-c5c[nH]c6ccccc56)cc4n3)c2c1`, 16% (inactive).
